Sampled rows, rich in hits. Any-hit rate of the full collection: about 3.5%.
mHTT-CaM PPI inh = inhibitors of human mutant huntingtin-calmodulin interaction; AlphaScreen His-mHTT/GST-CaM binding, luminescence; inhibition, % at 15 µM; 3.6% of 190,000 active; AID 1671202;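 also: 0% = both proteins with DMSO and 100% = one protein alone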
Pf apPOL block = Pf-apPOL DNA polymerase inhibition. Recombinant Pf-apPOL, molecular beacon fluorescence, 1.5 h. inhibition, % at 10 µM. 0.25% of 210,000 active. AID 1794808
An asterisk follows results filed as active; / = no result shown; ! = not confirmed by another sample. Rule as the data show it: active = inhibition above about 50%; inactive = the rest.

SMILES	mHTT-CaM PPI inh	Pf apPOL block
CCN1C=C(Cc2cccs2)C2=C(C1)C(c1cccs1)C(C#N)=C(N)O2 (configuration not stated)	72.0*	1.9
COc1ccc(NC(=O)CCn2nc(C)c(C)c2C)cc1	-15.3	-15.5
CC1=CC(C)C(CNCCN2CCNCC2)C(C)C1 (configuration not stated)	2.0	0.3
O=C1[C@H](Cc2ccccc2)NCCCC[C@@H](c2ccc(Cl)cc2)N1Cc1ccc(Cl)cc1	99.9*	-5.9
COc1cccc2c1OC1(CCC(C)CC1)N1N=C(c3cccs3)CC21 (configuration not stated)	36.0	-15.2
O=C(Nc1nnc(-c2ccsc2)o1)c1ccccc1F	39.5	-5.0
COc1cc(-c2nc3ccccn3c2N=Cc2cn[nH]c2-c2ccccc2)ccc1O	34.0	-9.2
COc1cccc(C2CC(c3ccc(Br)cc3)Nc3nnnn32)c1OC (configuration not stated)	35.0	-2.6
Cc1ccc(NC(=O)C2CC(=O)N(CCc3c[nH]c4ccc(C)cc34)C2)c(C)c1 (configuration not stated)	25.3	3.2
CCOC(=O)CC(=O)CSc1ccc2nnc(-c3ccccn3)n2n1	83.1*	2.0
N#Cc1c(N)nc(SCC(=O)c2ccc([N+](=O)[O-])cc2)c(C#N)c1-c1ccccc1	15.0	-1.2
CN(C)c1ccc(-c2nc3n(n2)C(c2ccc(F)cc2)C2=C(CCCC2=O)N3)cc1 (configuration not stated)	50.6*	-2.1
O=[N+]([O-])c1c(Cl)cc(O)c2c1C1C=CCC1C(C1CC=CCC1)N2 (configuration not stated)	80.0*	0.3
COc1ccc(C(=O)Nc2cccc(C)c2C)cc1OC	5.5	-2.4
Cc1ccc(N2NC(=O)/C(=C\c3ccc(Cl)c([N+](=O)[O-])c3)C2=O)cc1C	96.0*	-3.2
O=C(C1CCOC1)N1CCC(CCOCc2ccc(F)cc2)CC1 (configuration not stated)	-5.6	-3.2
O=C1NC(=Nc2ccccc2)S/C1=C/c1cc(Br)cc(Cl)c1O	96.0*	-3.0
COc1ccc(S(=O)(=O)NCCc2ccc(N3CCCC3)cc2)cc1OC	54.4*	-0.2
CCCNc1cc(-n2nc(C)cc2C)ncn1	-1.1	-2.8
O=[N+]([O-])c1cccc(Nc2nc(-c3ccncc3)cs2)c1	1.5	-0.3
O=C(Nc1nnc2ccccn12)c1cc(F)cc(F)c1	81.6*	-10.6
Cc1ccc(-n2cc(C3CCN(C(=O)c4ccccc4)CC3)cn2)cc1	6.3	-5.1
N#Cc1c(N)nc(SCC(=O)c2ccccc2)c(C#N)c1-c1ccc(O)cc1	62.0*	-1.6
Cc1ccccc1NC(=O)N1CC=C(c2cn(C(C)C)c3ncccc23)CC1	26.9	-5.5
COc1cccc(C(=O)N2CCN(C(=O)c3ccc(-c4ccccc4)cc3)CC2)c1OC	51.9*	6.5
SMILES	mHTT-CaM PPI inh	Pf apPOL block
COc1cc(/C=C2\C(=O)NN(c3cccc(Br)c3)C2=O)cc(Cl)c1OC(C)C	84.0*	-4.4
O=C1Nc2ccccc2C12NN=C(c1ccccc1O)S2 (configuration not stated)	100.0*	-1.1
COc1cccc(/C=C2/SC(=Nc3cc(C)cc(C)c3)NC2=O)c1O	52.0*	4.5
CCOc1ccc(/C=C2/N=C(c3ccccc3)OC2=O)c(OC)c1	8.0	-1.7
COc1ccc(C2=NN3C(C2)c2ccccc2OC32CCCCC2)cc1 (configuration not stated)	25.0	-11.6
Cc1[nH]n(-c2ccccc2)c(=O)c1C=Nc1cc(Br)ccc1O	89.0*	0.9
c1nc2c(c(N3CCN(Cc4ccoc4)CC3)n1)CCC2	2.2	-0.9
Cc1ccc(C(=O)N2CCCC(c3ccnc(Nc4ccccc4)n3)C2)s1 (configuration not stated)	61.4*	-2.3
Cn1nc(C(=O)NCc2ccccc2)c2c1CCN(C(=O)c1ccc(Cl)cc1)C2	-0.2	-3.3
O=C(CSc1ccc2nnc(-c3ccccn3)n2n1)NCc1ccc2c(c1)OCO2	23.8	4.6
O=C(Cc1ccc(Cl)cc1)N1CCC2(C1)Nc1cccnc1NC2=NC1CCCC1 (configuration not stated)	20.1	-2.5
O=C(NCc1ccc(Cl)cc1)c1nc(-c2ccncc2)cs1	65.9*	-2.0
O=[N+]([O-])c1cc(C(F)(F)F)cc([N+](=O)[O-])c1Sc1nc2ccccc2[nH]1	99.0*	2.7
O=C(Cc1ccc(F)cc1)Nc1nnc(-c2ccc3c(c2)CCCC3)o1	-9.7	-6.2
COc1ccc(/C=C/C(=O)Nc2nc3n(n2)C(c2ccccc2)C=C(c2ccccc2)N3)cc1 (configuration not stated)	72.0*	-3.0
O=[N+]([O-])c1cccc(N=Cc2ccc(C=Nc3cccc([N+](=O)[O-])c3)cc2)c1	0.0	2.5
CCCCc1ccc(-c2nc(C=Nc3ccc([N+](=O)[O-])cc3Cl)c(O)o2)cc1	5.0	0.7
O=C(CCC(=O)N1CC2CCCN2c2ccccc21)NCCc1ccc(Cl)cc1 (configuration not stated)	74.8*	-1.3
O=C(CC1CCN(C(=O)C2CCCCC2)CC1)NCCC1=CCCCC1	19.8	1.8
COc1ccc(CCC(=O)N2CCC(c3cc(N)on3)CC2)cc1	-1.2	-1.5
Cc1nc(C)c(-c2csc(NCc3ccco3)n2)s1	11.8	-6.2
